Records with an inconclusive call do not appear. Where a call stands in place of a potency, no number is given. Activity calls are given as the source filed them. Calls come from the whole dose curve; as a rule, active = well fitted activation curve with a large enough effect; inconclusive = small, poorly fitted or top-dose-only effect; inactive = flat fitted curve, though single readings scatter.
Test: qHTS for Inhibitors of Cell Surface uPA Generation: FP59 Counterscreen for Cherry-picked Compounds
Details: FP59 anthrax toxin cytotoxicity counterscreen, cells; series mostly up to 115 µM

Row | SMILES | Potency
1 | COc1ccc(C(=O)CC(=O)C(=O)Nc2ccccc2)cc1 | inactive
2 | Cn1cc(SCC(=O)Nc2nccs2)c2ccccc21 | inactive
3 | CCOC(=O)C1=C(CN2CCN(C(=O)c3ccco3)CC2)NC(=O)NC1c1ccccc1 (stereo not given) | inactive
4 | Cc1cc(OC(C)C(=O)NCc2ccccn2)c2c(C)cc(=O)oc2c1 (stereo not given) | inactive
5 | CCCCCOC(=O)Nc1nnc(CCCCC)s1 | inactive
6 | CC(C)N1CCc2c(sc(NC(=O)CCc3ccccc3)c2C(N)=O)C1 | inactive
7 | COc1ccc(-n2nc(C(=O)Nc3cc(OC)c(OC)c(OC)c3)c3ccccc3c2=O)c(OC)c1 | inactive
8 | CC(C)(O)C#Cc1ccc(C(=O)N2CCCC(CCC(=O)NCc3ccccc3F)C2)cc1 (stereo not given) | inactive
9 | COc1ccc(NC(=O)CN2C(=O)CSc3ncccc32)cc1 | inactive
10 | COCCNS(=O)(=O)c1cc(OC)c(C)cc1C | inactive
11 | Cn1c(CN2CCCC2)nc2cc(NC(=O)COc3ccccc3)ccc21 | inactive
12 | COc1ccc(C(=O)NC(C)c2cnn(-c3ccccn3)c2C)o1 (stereo not given) | inactive
13 | CCCCNC(=O)c1cc2c(-c3ccc(Cl)cc3)nn(C)c2s1 | inactive
14 | N#Cc1cccc(NC(=O)Cn2cnc(S(=O)(=O)N3CCOCC3)c2)c1 | inactive
15 | Cc1cccc(NC(=O)C2CCCN(S(=O)(=O)c3cccc4cccnc34)C2)c1 (stereo not given) | inactive
16 | CCN(c1ccccc1)S(=O)(=O)c1ccc(NC(=O)c2ccco2)cc1 | inactive
17 | O=C1NC(CCc2ccccc2)C(=O)N1Cc1ccccc1Cl (stereo not given) | inactive
18 | CC(C)c1ccc(C2/C(=C(\O)c3ccc4c(c3)OCCO4)C(=O)C(=O)N2CCN2CCOCC2)cc1 (stereo not given) | inactive
19 | O=[N+]([O-])c1ccc(-c2cn3c(n2)SCC3)cc1 | inactive
20 | O=C(CSc1nncs1)NC(=O)NCc1ccco1 | inactive

Row | SMILES | Potency
21 | CCc1ccccc1N(CC(=O)N1CCCC1)S(C)(=O)=O | inactive
22 | OCC1CCCCN1CC(O)COC(c1ccc(F)cc1)c1ccc(F)cc1 (stereo not given) | inactive
23 | COC(=O)CCNS(=O)(=O)c1ccc2nsnc2c1 | inactive
24 | Cc1nn(CC(=O)OCC(=O)NC(C)c2ccccc2)c(C)c1[N+](=O)[O-] (stereo not given) | inactive
25 | CCOC(=O)C1CCN(C(=O)COC(=O)c2c(C)c(CC)nc3ccccc23)CC1 | inactive
26 | O=C(Nc1ccc(NC(=O)c2ccco2)c(Cl)c1)c1ccccc1 | inactive
27 | CC(Sc1nnc2ccccn12)C(=O)NCc1ccc2c(c1)OCO2 (stereo not given) | inactive
28 | CCCNC(=O)COc1coc(CN2CCN(c3ccccc3OC)CC2)cc1=O | inactive
29 | O=C(O)c1ccc(-n2nnnc2SCc2cccc(Br)c2)cc1 | inactive
30 | CCOc1ncccc1C(=O)NCc1ccccc1Cl | inactive
31 | CC(C)C(NC(=O)Cc1ccccc1)C(=O)N1CCN(c2cccc(Cl)c2)CC1 (stereo not given) | inactive
32 | N/C(=N/OC(=O)c1ccccc1F)c1nonc1N | inactive
33 | CCOc1ccc(N(CC(=O)Nc2ccc(CC)cc2)S(=O)(=O)c2c(C)[nH]c(=O)[nH]c2=O)cc1 | inactive
34 | CC(C)C[C@H]1CN([C@@H](CC(C)C)CN2CCCC2CN2C(=S)NC[C@@H]2Cc2ccc(O)cc2)C(=S)N1CC1CCCCC1 (stereo not given in full) | inactive
35 | CCCn1nnc(NC(=S)NC(=O)c2ccccc2OC)n1 | inactive
36 | Cc1cc(SCc2ccc(Cl)cc2)nc(=O)[nH]1 | inactive
37 | CC(C)c1ccc(NC(=O)COc2ccc(S(=O)(=O)N3CCOCC3)cc2)cc1 | inactive
38 | COc1ccccc1CNC(=O)CCCn1nc(C)c2c(C)n(-c3ccccc3)nc2c1=O | inactive
39 | C/C(=N\NC(=S)NC(C)C)c1ccc(Cl)s1 | inactive
40 | Cc1ccc2nc(-c3ccncc3)cc(C(=O)NCCc3ccc(F)cc3)c2c1 | inactive

— PubChem BioAssay AID720517 (National Center for Advancing Translational Sciences (NCATS), 2013)
